Only some compounds are listed: those with a hit (about 3.1% of all), similar ones and a draw of the others.
Tau FP inhib = blocks human tau fibril formation measured by polarization. Potency, µM (highest dose often 57.7 µM), for the others: top-dose activity, negative = inhibition, usual class: inhibitors. K18 P301L tau heparin fibrillization, Alexa594 FP, 6 h. 280,000 compounds, 0.39% hits; further: nearly all actives have a fitted effect of over 55% in size
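Steps: dispense K18 P301L tau (15 uM plus 0.24 uM Alexa 594 tracer, final) in pH 7 sodium acetate; add compound; add heparin (20 uM final); incubate 6 hr, 37 C; add ThT (30 uM final); after 1 hr ambient, read FP.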
TRb SRC2 PPI = inhibitors of human thyroid hormone receptor beta-SRC2 interaction; P10828; TRbeta-SRC2 peptide binding, fluorescence polarization; receptor liganded with 1 µM T3; Potency, µM (highest dose often 106 µM), without a hit: top-dose activity change, negative = inhibition, most hits filed as inhibitors; 280,000 compounds, 0.065% hits;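 further: plate controls were bound peptide for no effect and peptide without receptor for full effect; nearly all actives have a fitted effect of over 50% in size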
Target sequence (P10828 whole entry, looked up): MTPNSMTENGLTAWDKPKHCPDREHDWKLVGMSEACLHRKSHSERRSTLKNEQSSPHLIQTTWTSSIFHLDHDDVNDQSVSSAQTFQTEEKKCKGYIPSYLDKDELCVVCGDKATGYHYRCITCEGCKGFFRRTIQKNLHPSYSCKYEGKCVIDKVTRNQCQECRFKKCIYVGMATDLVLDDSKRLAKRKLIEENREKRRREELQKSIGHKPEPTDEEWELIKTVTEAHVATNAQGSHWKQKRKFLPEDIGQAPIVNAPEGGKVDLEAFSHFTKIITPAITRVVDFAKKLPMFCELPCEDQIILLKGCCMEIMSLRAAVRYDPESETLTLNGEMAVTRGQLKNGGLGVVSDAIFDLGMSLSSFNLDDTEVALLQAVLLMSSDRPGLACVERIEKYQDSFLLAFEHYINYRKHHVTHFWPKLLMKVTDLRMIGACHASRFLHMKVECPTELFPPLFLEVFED
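TRb LBD 0.6 uM + Texas Red SRC2 peptide 20 nM, 1 uM T3, Tris buffer w/ 5% DMSO; compound pinned, 5 h RT; FP read ex 555/em 632; normalized to unbound and bound controls.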
TR SRC2 fluor cs = counter-screen for TRb-SRC2 inhibitors: fluorescence interference; Potency, µM (top dose mostly 106 µM), for the others: at the top dose fluorescence change, negative = quenching; TRb/SRC2 Texas Red total fluorescence interference; 280,000 compounds, 0.29% hits; active means well fitted curve in either direction with a large enough effect; inconclusive means small, poorly fitted or top-dose-only effect
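Human TRb ligand-binding domain at 0.6 uM with 20 nM Texas Red SRC2 peptide in Tris buffer containing 1 uM T3 and 5% DMSO, incubated with compound 5 h at ambient temperature. Total fluorescence (555/632 nm) calculated as parallel + 2 × perpendicular.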
Tau fibril ThT = blocks human tau fibril formation measured by thioflavin T; P10636; recombinant tau K18 P301L, heparin-induced fibrillization, ThT fluorescence; Potency, µM (series often up to 57.4 µM), inactives show top-dose activity, negative = inhibition, actives largely listed as inhibitors; 270,000 compounds, 2.1% hits; further: nearly all actives have a fitted effect of over 55% in size
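K18 P301L tau (15 uM + 0.24 uM Alexa 594-tagged), heparin 20 uM, NaOAc pH 7, 6 h 37 C; ThT 30 uM, 1 h RT, ex 450/em 510 nm.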
Tau fluor counter = counter-screen for tau fibril formation inhibitors. tau K18 P301L (four-repeat tau fragment) Alexa594 fluorescence, heparin fibrillization. Potency, µM (doses to about 57.7 µM), without a hit: at the highest dose activity change, negative = decrease. 280,000 compounds, 0.93% hits; further: nearly all actives have a fitted effect of over 55% in size
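Human K18 P301L tau (15 uM unlabeled plus 0.24 uM Alexa 594-labeled, final) in 100 mM sodium acetate pH 7 was mixed with compound and 20 uM heparin and incubated 6 hr at 37 C.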
Starred values were filed as active, the others as inactive; ? = inconclusive; · = not tested or not shown; [ ] = remark or other dose. Unless noted, the call rests on the fitted dose curve; in most records, active means well fitted curve in the direction sought with a large enough effect; inconclusive means small, poorly fitted or top-dose-only effect, or another doubt; inactive means no such curve, though single readings can be large; an effect the other way counts as inactive or inconclusive. Unless noted, on the % scale 0 is the no-effect control and ±100 the full control effect; potency means the concentration at half of the fitted maximal effect.

SMILES | Tau FP inhib | TRb SRC2 PPI | TR SRC2 fluor cs | Tau fibril ThT | Tau fluor counter
COc1ccc(N2CCN(c3nc(-c4cccs4)nc4ccccc34)CC2)cc1 | -3.6% | 6.4% | -3.0% | ? | ?
Cc1ccccc1OCc1ccc(-c2nc(C#N)c(N3CCN(C)CC3)o2)o1 | 17.1% | 1.0% | 7.5% | -11.5% | -23.3%
C=CCNC(=S)Nc1ccc(C)c(S(=O)(=O)N2CCCCC2)c1 | -14.7% | 4.7% | 0.8% | 11.4% | -20.0%
Cc1ccc2cccc(Oc3ccc([N+](=O)[O-])cc3[N+](=O)[O-])c2n1 | -0.2% | -0.1% | -2.1% | -10.1% | -20.7%
CCN(CC)c1cc2c(cc1F)c(=O)c(S(=O)(=O)c1ccc(OC)cc1)cn2CC | -0.1% | -24.8% | 50.1µM*[quencher] | 0.3% | -1.3%
Cc1ccc(-c2ccc(=O)n(CC(=O)NCCc3ccc(Cl)cc3)n2)cc1 | 9.6% | -2.3% | -1.3% | -18.7% | -19.0%
COc1ccc2c(c1)c(CC(=O)OCC(N)=O)c(C)n2C(=O)c1ccc(Cl)cc1 | -9.5% | 2.6% | -2.0% | -4.0% | -18.1%
Cc1ccc(-n2ncc3c(NCCC4=CCCCC4)ncnc32)cc1C | ? | 0.1% | -3.9% | -3.8% | -11.3%
CCCc1ccc(OCC(=O)Nc2sc(C(=O)OCC)c(C)c2C(=O)OCC)cc1 | -0.5% | 1.9% | 10.0% | 0.6% | -3.2%
C1=C(CCNc2ncnc3c2[nH]c2ccccc23)CCCC1 | -4.6% | -4.8% | ? | ? | 15.8µM*[quencher]
CCCOc1ccc(NC(=O)CC2C(=O)N(c3cccc(C)c3)C(=O)N2CCc2ccncc2)cc1 (stereo not given) | 0.5% | -6.8% | -1.4% | -8.6% | -28.4%
CC(C)(C)OC(=O)NS(=O)(=O)Nc1ccccc1Br | · | -7.1% | 1.0% | · | ·
O=C(CSc1nc2ncc(Br)cc2[nH]1)c1ccc([N+](=O)[O-])cc1 | ? | 1.7% | 7.1% | 28.2µM* | ?
COc1cccc(N=Nc2c(N)[nH]n3c(=O)cc(-c4ccccc4)nc23)c1 | 9.3% | -0.8% | -3.7% | 3.98µM* | ?
CC(=O)c1ccc(NC(=O)C2CCC(CNS(=O)(=O)c3cccs3)CC2)cc1 (stereo not given) | 3.2% | 6.0% | -0.4% | ? | -25.1%
O=C(Cc1cccs1)Nc1cccc(-c2nc3cc4ccccc4cc3[nH]2)c1 | 28.2µM* | 7.5% | -1.6% | ? | 14.1µM*[quencher]
C=COCCn1c(=N)n(CCC)c2ccccc21 | 28.2µM* | -0.9% | -6.6% | -4.2% | ?
CN(C)CCNC(=O)CCCN1C(=O)c2cccnc2Oc2ccc(Cl)cc21 | -2.8% | 1.4% | 2.2% | 5.9% | 8.6%
O=C(Nc1ncc([N+](=O)[O-])s1)c1cccc([N+](=O)[O-])c1 | 12.7% | 11.6% | ? | 17.8µM* | -14.3%
CCCn1c(C)nc2c(NCCN3CCCCC3)nc(C)nc21 | -5.2% | 0.9% | 2.3% | -2.2% | -5.3%
COC(=O)c1cc2oc3ccccc3c2n1Cc1cc(C)ccc1C | -6.1% | -9.3% | 22.4µM*[quencher] | -1.8% | -6.5%
C/C(=N\Nc1ccc(C(=O)O)cc1)c1ccc2c(c1)Nc1ccccc1S2 | -10.0% | -7.7% | -5.4% | 3.55µM* | 12.6µM*[quencher]
CCOC(=O)c1c(N)sc2c(OC)c(Br)ccc12 | 5.7% | -9.8% | -0.1% | ? | 25.1µM*[quencher]
Nc1n[nH]c(C2CC2)c1N=Nc1ccc(Cl)c(Cl)c1 | ? | -1.5% | -6.0% | 12.6µM* | 12.6µM*[quencher]
Cc1ccc(CN(Cc2ccco2)c2cnc(S(C)(=O)=O)nc2C(=O)Nc2ccc(Br)cc2)o1 | -6.5% | -5.6% | 5.1% | 3.0% | -1.0%
Nc1nonc1OCCN1CCN(c2ccc([N+](=O)[O-])c3cccnc23)CC1 | -0.9% | -3.4% | -3.8% | 17.8µM* | ?
O=C(CSc1nc(Nc2ccccc2)nc(N2CCOCC2)n1)Nc1ccc([N+](=O)[O-])cc1 | ? | 5.1% | 0.8% | ? | 12.6µM*[quencher]
COc1cc(NC(=O)c2ccc([N+](=O)[O-])o2)ccc1NC(=O)c1cccs1 | -9.5% | 1.9% | -3.0% | ? | -27.9%
CC1CCN(S(=O)(=O)c2ccc3c(c2)c(=O)c(C(=O)NCCc2ccccc2)cn3C)CC1 | -21.2% | -11.7% | -2.5% | -0.7% | -19.3%
CO[C@@H]1COC(=O)[C@H]2CCCN2C(=O)[C@@H](C)COC(=O)[C@H](COCc2ccccc2)NC(=O)C/C=C\[C@H]1C | -9.2%[11.6 µM] | 3.7%[11.2 µM] | -0.3%[11.2 µM] | -1.6%[11.5 µM] | -8.3%[11.6 µM]

From PubChem BioAssay
